According to PubChem BioAssay AID434961 (Broad Institute, 2010):
Among all 7,700 compounds or so, about 15 (0.2%) were called active. Not shown: some 6% with an inconclusive outcome. This is one part of a sample in which actives are shown more often than they occur.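 The calls were made as follows: active = more than half of replicate wells with inhibition above about 18% (limit read from the data, passing the limit was not always enough); inconclusive = exactly half of replicate wells above that limit; inactive = fewer than half of replicates above it.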

target: Regulator of chromosome condensation (Homo sapiens) + GTP-binding nuclear protein Ran (Homo sapiens) + Importin subunit beta-1 (Homo sapiens) (UniProt P18754+P62826+Q14974); experiment: inhibitors of Ran–importin-beta complex formation, primary screen, biochemical, CFP-Ran/YFP-importin-beta FRET, RCC1, cell-free (AID 434961); settings: hits give high values, concentration not given here;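 also: 0% = DMSO wells and 100% inhibition = RanGDP control wells on each plate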

Compound	inhibition
C[C@H]1CCCCO[C@H](CN(C)Cc2ccc3c(c2)OCO3)[C@@H](C)CN([C@@H](C)CO)C(=O)c2cc(NC(=O)CCCN(C)C)ccc2O1	-3.94% (inactive)
C[C@@H]1CCCCO[C@@H](CN(C)S(C)(=O)=O)[C@H](C)CN([C@H](C)CO)C(=O)c2cc(NS(=O)(=O)c3ccccc3)ccc2O1	-0.778% (inactive)
C[C@@H]1CN([C@H](C)CO)C(=O)c2cc(NS(=O)(=O)c3cn(C)cn3)ccc2O[C@H]1CN(C)C(=O)Nc1ccc(F)cc1	9.51% (inactive)
C[C@H](CO)N1C[C@H](C)[C@H](CN(C)S(=O)(=O)c2cccs2)Oc2c(NC(=O)Nc3ccc(C(F)(F)F)cc3)cccc2C1=O	3.84% (inactive)
C[C@@H]1CCCCO[C@H](CN(C)C(=O)C2CCCCC2)[C@H](C)CN([C@@H](C)CO)C(=O)c2cc(NC(=O)c3ccncc3)ccc2O1	2% (inactive)
Cc1noc(C)c1NC(=O)N(C)C[C@H]1Oc2ccc(NC(=O)Cc3ccccc3)cc2C(=O)N([C@H](C)CO)C[C@H]1C	4.11% (inactive)
C[C@H]1CN([C@@H](C)CO)C(=O)c2cccc(NS(=O)(=O)c3ccc(Cl)cc3)c2O[C@H]1CN(C)S(=O)(=O)c1cn(C)cn1	-0.913% (inactive)
C[C@H]1CN([C@@H](C)CO)C(=O)c2cc(NC(=O)CCC(F)(F)F)ccc2O[C@H]1CN(C)C(=O)Nc1ccccc1	1.36% (inactive)
C[C@@H]1CN([C@H](C)CO)C(=O)Cc2cc(NC(=O)Cc3ccccc3)ccc2O[C@@H]1CN(C)S(=O)(=O)c1cccs1	-2.73% (inactive)
C[C@@H]1CN([C@@H](C)CO)C(=O)CCCn2nncc2CO[C@@H]1CN(C)C	4.43% (inactive)
C[C@@H]1CN([C@@H](C)CO)C(=O)c2cc(NS(C)(=O)=O)ccc2O[C@@H](C)CCCCO[C@H]1CN(C)C(=O)Cc1ccccc1	20.6% (active)
CC(C)NC(=O)N(C)C[C@@H]1OCCCC[C@H](C)Oc2ccc(NC(=O)CCC(F)(F)F)cc2C(=O)N([C@@H](C)CO)C[C@H]1C	-1.88% (inactive)
C[C@@H]1CCCCO[C@H](CN(C)C)[C@@H](C)CN([C@H](C)CO)C(=O)c2cc(NC(=O)Nc3ccc(F)cc3)ccc2O1	3.67% (inactive)
C[C@H](CO)N1C[C@H](C)[C@H](CN(C)C)Oc2ccc(NS(C)(=O)=O)cc2C1=O	4.53% (inactive)
C[C@H]1CN([C@@H](C)CO)C(=O)c2cc(NC(=O)C3CC3)ccc2O[C@@H]1CN(C)Cc1ccc(Cl)c(Cl)c1	-5.2% (inactive)
Cc1noc(C)c1NC(=O)N(C)C[C@@H]1Oc2ccc(NC(=O)C3CC3)cc2CC(=O)N([C@@H](C)CO)C[C@H]1C	3.34% (inactive)
Cc1noc(C)c1NC(=O)Nc1ccc2c(c1)C(=O)N([C@@H](C)CO)C[C@@H](C)[C@@H](CN(C)C(=O)CCCN(C)C)OCCCC[C@@H](C)O2	-4.32% (inactive)
C[C@@H]1CCCCO[C@@H](CN(C)C(=O)C2CCCCC2)[C@@H](C)CN([C@@H](C)CO)C(=O)c2cc(NS(C)(=O)=O)ccc2O1	-4.64% (inactive)
Cc1noc(C)c1S(=O)(=O)Nc1cccc2c1O[C@H](CN(C)C)[C@H](C)CN([C@H](C)CO)C2=O	5.73% (inactive)
COc1ccc(CN(C)C[C@H]2Oc3ccc(NC(=O)Nc4ccc(C(F)(F)F)cc4)cc3C(=O)N([C@H](C)CO)C[C@H]2C)cc1	-1.47% (inactive)
COc1ccc(S(=O)(=O)N(C)C[C@@H]2Oc3c(NC(=O)c4ccncc4)cccc3C(=O)N([C@@H](C)CO)C[C@H]2C)cc1	-7.21% (inactive)
CNC[C@H]1OCCCC[C@@H](C)Oc2ccc(N)cc2C(=O)N([C@H](C)CO)C[C@@H]1C	7.03% (inactive)
C[C@H](CO)N1C[C@H](C)[C@H](CN(C)Cc2ccc3c(c2)OCO3)Oc2c(NC(=O)c3ccncc3)cccc2C1=O	-1.01% (inactive)

Compound	inhibition
COc1ccc(CN(C)C[C@H]2Oc3c(NC(=O)Nc4c(C)noc4C)cccc3C(=O)N([C@H](C)CO)C[C@@H]2C)cc1	0.675% (inactive)
C[C@@H]1CCCCO[C@@H](CN(C)C(=O)CCCN(C)C)[C@H](C)CN([C@@H](C)CO)C(=O)c2cc(N(C)C)ccc2O1	1.1% (inactive)
COC(=O)N(C)C[C@@H]1OCc2cn(nn2)CCCC(=O)N([C@@H](C)CO)C[C@@H]1C	2.64% (inactive)
C[C@@H]1CN([C@@H](C)CO)C(=O)c2cccc(NS(C)(=O)=O)c2O[C@@H]1CN(C)Cc1ccncc1	0.304% (inactive)
Cc1noc(C)c1S(=O)(=O)Nc1cccc2c1O[C@@H](CN(C)Cc1ccc(C(F)(F)F)cc1)[C@@H](C)CN([C@@H](C)CO)C2=O	-1.54% (inactive)
C[C@H](CO)N1C[C@H](C)[C@H](CN(C)Cc2ccc3c(c2)OCO3)Oc2ccc(NC(=O)Nc3ccc(F)cc3)cc2CC1=O	1.05% (inactive)
CC(C)NC(=O)Nc1ccc2c(c1)C(=O)N([C@@H](C)CO)C[C@@H](C)[C@@H](CN(C)C)OCCCC[C@H](C)O2	-4.5% (inactive)
CNC[C@@H]1Oc2ccc(NC(=O)Nc3ccc4c(c3)OCO4)cc2CC(=O)N([C@@H](C)CO)C[C@@H]1C	-0.999% (inactive)
C[C@H](CO)N1C[C@H](C)[C@@H](CN(C)C(=O)NC2CCCCC2)Oc2c(NS(=O)(=O)c3ccccc3)cccc2C1=O	1.49% (inactive)
C[C@@H]1CN([C@@H](C)CO)C(=O)c2cc(NC(=O)Nc3ccc4c(c3)OCO4)ccc2O[C@@H]1CN(C)Cc1ccc(C(=O)O)cc1	-3.71% (inactive)
CNC[C@H]1Oc2ccc(NS(=O)(=O)c3cccs3)cc2CC(=O)N([C@H](C)CO)C[C@H]1C	-0.195% (inactive)
CC(C)NC(=O)Nc1ccc2c(c1)C(=O)N([C@@H](C)CO)C[C@@H](C)[C@H](CN(C)S(=O)(=O)c1cccs1)OCCCC[C@H](C)O2	3.77% (inactive)
C[C@H]1CN([C@@H](C)CO)C(=O)c2cccc(NS(=O)(=O)c3ccc(Cl)cc3)c2O[C@H]1CN(C)Cc1ccncc1	-0.815% (inactive)
C[C@H](CO)N1C[C@H](C)[C@H](CN(C)S(=O)(=O)c2cn(C)cn2)OCCCC[C@H](C)Oc2ccc(NC(=O)CCCN(C)C)cc2C1=O	1.98% (inactive)
C[C@@H]1CN([C@@H](C)CO)C(=O)Cc2cc(NS(=O)(=O)c3cn(C)cn3)ccc2O[C@@H]1CN(C)C(=O)Nc1ccc(F)cc1	-4.41% (inactive)
COc1ccc(NC(=O)Nc2ccc3c(c2)C(=O)N([C@@H](C)CO)C[C@@H](C)[C@H](CN(C)Cc2ccc(C(=O)O)cc2)O3)cc1	0.138% (inactive)
C[C@@H]1CN([C@H](C)CO)C(=O)CCCn2cc(nn2)CO[C@H]1CN(C)C(=O)Nc1cccc2ccccc12	-3.4% (inactive)
COc1ccc(S(=O)(=O)N(C)C[C@H]2Oc3ccc(NC(=O)Nc4ccc(C(F)(F)F)cc4)cc3CC(=O)N([C@@H](C)CO)C[C@@H]2C)cc1	3.32% (inactive)
C[C@H](CO)N1C[C@H](C)[C@H](CN(C)S(=O)(=O)c2cn(C)cn2)Oc2ccc(N(C)C)cc2CC1=O	-2.21% (inactive)
CC(C)NC(=O)Nc1ccc2c(c1)C(=O)N([C@H](C)CO)C[C@H](C)[C@@H](CN(C)Cc1ccc(C(=O)O)cc1)OCCCC[C@@H](C)O2	2.11% (inactive)
C[C@@H]1CN([C@@H](C)CO)C(=O)Cc2cc(NS(=O)(=O)c3cn(C)cn3)ccc2O[C@H]1CN(C)S(=O)(=O)c1ccc(Cl)cc1	-7.4% (inactive)
C[C@H](CO)N1C[C@H](C)[C@H](CN(C)C(=O)Nc2ccccc2)Oc2ccc(NC(=O)Cc3cn(C)c4ccccc34)cc2CC1=O	2.8% (inactive)
C[C@@H]1CCCCO[C@H](CN(C)Cc2ccncc2)[C@H](C)CN([C@H](C)CO)C(=O)c2cc(NC(=O)c3ccncc3)ccc2O1	-0.929% (inactive)

Compound	inhibition
C[C@@H]1CN([C@@H](C)CO)C(=O)Cc2cc(NC(=O)Nc3ccc4c(c3)OCO4)ccc2O[C@@H]1CN(C)CC1CC1	2.45% (inactive)
C[C@H]1CN([C@@H](C)CO)C(=O)c2cccc(NS(=O)(=O)c3cccs3)c2O[C@H]1CN(C)Cc1ccc(C(=O)O)cc1	-1.12% (inactive)
CNC[C@@H]1Oc2c(N)cccc2C(=O)N([C@H](C)CO)C[C@@H]1C	-1.12% (inactive)
C[C@@H]1CN([C@@H](C)CO)C(=O)c2cc(NC(=O)Nc3cccc4ccccc34)ccc2O[C@H]1CN(C)C(=O)Nc1cccc2ccccc12	-2.16% (inactive)
C[C@H](CO)N1C[C@H](C)[C@H](CN(C)C(=O)CCCN(C)C)OCCCC[C@H](C)Oc2ccc(NC(=O)Nc3cccc4ccccc34)cc2C1=O	2.28% (inactive)
C[C@H]1CN([C@@H](C)CO)C(=O)c2cccc(NC(=O)c3ccc(-c4nccs4)cc3)c2O[C@H]1CN(C)CC1CC1	1.58% (inactive)
Cc1noc(C)c1NC(=O)N(C)C[C@@H]1Oc2c(NS(C)(=O)=O)cccc2C(=O)N([C@H](C)CO)C[C@H]1C	-0.0899% (inactive)
C[C@@H]1CN([C@H](C)CO)C(=O)c2cccc(NC(=O)c3ccc(-c4nccs4)cc3)c2O[C@@H]1CN(C)C(=O)Nc1ccccc1	-1.55% (inactive)
C[C@@H]1CN([C@H](C)CO)C(=O)c2cc(NC(=O)C3CC3)ccc2O[C@H]1CN(C)Cc1ccc(Cl)c(Cl)c1	0.993% (inactive)
C[C@H](CO)N1C[C@H](C)[C@H](CN(C)C(=O)Nc2cccc3ccccc23)OCCCC[C@H](C)Oc2ccc(NC(=O)c3ccncc3)cc2C1=O	0.239% (inactive)
C[C@H](CO)N1C[C@H](C)[C@H](CN(C)CC2CC2)Oc2ccc(NC(=O)Nc3ccc4c(c3)OCO4)cc2CC1=O	-0.0887% (inactive)
C[C@@H]1CN([C@@H](C)CO)C(=O)CCCn2cc(nn2)CO[C@H]1CN(C)C(=O)Nc1ccc(-c2cccs2)cc1	-3.35% (inactive)
C[C@H]1CN([C@@H](C)CO)C(=O)CCCn2nncc2CO[C@H]1CN(C)C(=O)Nc1ccccc1F	0.229% (inactive)
C[C@@H]1CN([C@H](C)CO)C(=O)Cc2cc(NC(=O)Nc3ccccc3)ccc2O[C@H]1CN(C)CC1CC1	-1.7% (inactive)
C[C@H](CO)N1C[C@H](C)[C@@H](CN(C)Cc2ccc(Cl)c(Cl)c2)Oc2c(NS(=O)(=O)c3cccs3)cccc2C1=O	3.33% (inactive)
COc1ccccc1CN(C)C[C@H]1OCc2cn(nn2)CCCC(=O)N([C@H](C)CO)C[C@H]1C	3.38% (inactive)
C[C@H]1CCCCO[C@@H](CN(C)C(=O)Cc2ccccc2)[C@@H](C)CN([C@@H](C)CO)C(=O)c2cc(NS(C)(=O)=O)ccc2O1	3.79% (inactive)
C[C@@H]1CCCCO[C@H](CN(C)C)[C@H](C)CN([C@H](C)CO)C(=O)c2cc(NC(=O)Nc3ccc4c(c3)OCO4)ccc2O1	7.53% (inactive)
C[C@H](CO)N1C[C@H](C)[C@H](CN(C)Cc2ccc3c(c2)OCO3)Oc2ccc(NC(=O)CCC(F)(F)F)cc2CC1=O	0.912% (inactive)
C[C@@H]1CN([C@@H](C)CO)C(=O)Cc2cc(NC(=O)Nc3ccc4c(c3)OCO4)ccc2O[C@H]1CN(C)C(=O)NC1CCCCC1	-2.22% (inactive)
C[C@H]1CCCCO[C@H](CN(C)Cc2ccc(C(=O)O)cc2)[C@@H](C)CN([C@@H](C)CO)C(=O)c2cc(NC(=O)Nc3ccc(F)cc3)ccc2O1	5.7% (inactive)
